# Measurements: article PMC10338342
# What was measured:
# [1] = molecular target: Protein max (UniProt P61244); experiment: cross-link between two proteins; cross-linking mass spectrometry; other
# [2] = molecular target: Histone H3.1 (UniProt P68431); experiment: cross-link between two proteins; cross-linking mass spectrometry
# [3] = molecular target: Histone H4 (UniProt P62805); experiment: as above
# [4] = molecular target: Histone H2B type 1-J (UniProt P06899); experiment: as above
# Myc proto-oncogene protein, P01106, sequence (P01106 whole entry): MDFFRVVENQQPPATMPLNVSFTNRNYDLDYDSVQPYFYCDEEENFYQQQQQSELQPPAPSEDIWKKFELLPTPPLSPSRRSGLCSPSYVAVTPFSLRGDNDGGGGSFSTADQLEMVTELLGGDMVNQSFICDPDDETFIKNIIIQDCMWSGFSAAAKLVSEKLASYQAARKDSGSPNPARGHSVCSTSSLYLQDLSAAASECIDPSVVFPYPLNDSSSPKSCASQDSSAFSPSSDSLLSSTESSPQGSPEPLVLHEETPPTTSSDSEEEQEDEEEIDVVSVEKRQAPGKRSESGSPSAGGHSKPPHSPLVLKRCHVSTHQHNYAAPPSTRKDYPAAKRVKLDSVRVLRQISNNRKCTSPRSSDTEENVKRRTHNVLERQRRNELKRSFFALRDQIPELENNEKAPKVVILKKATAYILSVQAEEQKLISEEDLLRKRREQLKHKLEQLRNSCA
# Protein max, sequence (P61244 whole entry): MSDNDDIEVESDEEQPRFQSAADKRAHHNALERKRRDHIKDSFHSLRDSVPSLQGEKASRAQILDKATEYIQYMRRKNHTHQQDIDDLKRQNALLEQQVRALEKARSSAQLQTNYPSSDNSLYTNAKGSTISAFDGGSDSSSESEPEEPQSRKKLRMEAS
Substance,listed as a hit [1],listed as a hit [2],listed as a hit [3],listed as a hit [4]
"Myc proto-oncogene protein, P01106",yes,–,–,–
"Histone H2B type 1-J, P06899",–,yes,yes,–
"Histone H2A type 1-B/E, P04908",–,yes,yes,yes
